From PubChem BioAssay
Hits are enriched below; roughly 2.4% of the tested compounds scored in any of these assays.
Cruzain Triton: qHTS Assay for Promiscuous and Specific Inhibitors of Cruzain (with detergent). purified cruzain, Z-FR-AMC fluorescence, 0.01% Triton. Potency, µM, usual class: inhibitors. 0.43% of 200,000 active; note: nearly all actives have a fitted effect of over 40% in size
Target sequence (P25779 123-467 limits assumed): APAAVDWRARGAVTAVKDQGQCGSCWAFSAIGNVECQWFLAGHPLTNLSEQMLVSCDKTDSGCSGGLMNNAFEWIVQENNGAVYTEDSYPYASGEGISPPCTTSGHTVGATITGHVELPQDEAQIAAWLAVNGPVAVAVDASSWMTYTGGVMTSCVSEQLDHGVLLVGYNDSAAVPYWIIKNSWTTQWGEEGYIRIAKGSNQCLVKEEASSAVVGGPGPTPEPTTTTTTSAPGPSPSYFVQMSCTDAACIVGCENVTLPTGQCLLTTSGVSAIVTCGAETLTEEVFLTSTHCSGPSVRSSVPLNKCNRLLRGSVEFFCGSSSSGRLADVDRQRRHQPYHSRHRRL
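Sodium acetate buffer (100 mM, pH 5.5) containing 5 mM DTT and 0.01% Triton X-100 hosted 1.5 nM cruzain and test compound for 15 min at room temperature. Cleavage of 2 uM Z-FR-AMC was then tracked by fluorescence.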
Cruzain noTriton: qHTS Assay for Promiscuous and Specific Inhibitors of Cruzain (without detergent); Cruzipain (Trypanosoma cruzi), P25779; purified cruzain, Z-FR-AMC fluorescence, no detergent; Potency, µM, hits mostly inhibitors; 2.3% of 200,000 active; AID 1476, 2009; note: nearly all actives have a fitted effect of over 40% in size
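Detergent-free condition (0.00005% Triton X-100) in acetate buffer pH 5.5 with DTT. 1.5 nM enzyme and compound were pre-mixed 15 min, then 2 uM Z-FR-AMC substrate added; reaction progress from fluorescence change between first and third reads (60 s).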
Each line names hits and unclear results; the compound was inactive in the other large screens. Calls come from the whole dose curve; as a rule, active = well fitted curve in the direction sought with a large enough effect; inconclusive = small, poorly fitted or top-dose-only effect, or another doubt; inactive = no such curve, though single readings can be large; an effect the other way counts as inactive or inconclusive.

C[N@@+]1(Cc2ccc(Cl)c(Cl)c2)CCC[C@@H]1c1ccc[n+](Cc2ccc(Cl)c(Cl)c2)c1	none
Cc1ccc(NC(=O)c2noc3c2CC(C(C)(C)C)CC3)cc1 (stereo not drawn)	Cruzain noTriton 13µM
CCOC(=O)C(Sc1ncnc2c1sc1nc(N3CCOCC3)c3c(c12)CCCC3)c1ccccc1 (stereo not drawn)	Cruzain noTriton 3.2µM
COc1cccc(C(=O)Nc2ccc3nc(SCC(=O)N4CCc5ccccc54)sc3c2)c1	Cruzain noTriton 12.6µM
CCCCOc1ccc(-c2nnn(CC(=O)c3c[nH]c4ccccc34)n2)cc1	Cruzain noTriton 7.9µM
O=C(Nc1cccc(Cl)c1)c1cc(S(=O)(=O)N2CCCc3ccccc32)ccc1F	none
O=S(=O)(NCCc1cn2ccccc2n1)c1ccc(F)c(C(F)(F)F)c1	Cruzain Triton 25µM
N#Cc1cccc(-c2cncnc2NCc2cccs2)c1	none
Cc1ccc(C2c3c(-c4ccccc4O)n[nH]c3C(=O)N2CCc2ccccc2)cc1 (stereo not drawn)	Cruzain noTriton inconclusive
Cc1ccc(C(=O)c2sc3c(c2N)c(=O)[nH]c(=O)n3CCc2ccccc2)cc1	Cruzain noTriton 13µM
COc1ccc(/C=C/c2nnc(NC(=O)COc3ccc(C)cc3)s2)cc1	Cruzain noTriton inconclusive
O=S(=O)(Nc1nc2ccccc2nc1NCc1ccco1)c1ccc(Cl)cc1	Cruzain noTriton 20µM
CC(=O)N1CCCc2cc(S(=O)(=O)N(C)CC(=O)Nc3cccc(C)c3C)ccc21	none
COc1ccc(CCC(=O)N2CCc3c([nH]c4ccccc34)C2c2ccc(F)cc2)cc1 (stereo not drawn)	Cruzain noTriton inconclusive
COc1ccc(-c2cc(C3CC3)nc3sc(C#N)c(N)c23)cc1	none
O=C(COC(=O)CNC(=O)c1ccccc1)Nc1nc(-c2ccccc2)cs1	Cruzain Triton 25µM, Cruzain noTriton inconclusive
COC(=O)N[C@H](c1ccccc1)[C@@]1(C)C[C@@H]1[C@@H](C)C(=O)Nc1ccc2ccccc2c1	none
CCOC(=O)CSc1nc(-c2ccc(OC)cc2)cc(C(F)(F)F)c1C#N	none
COC(=O)c1c(C)oc2ccc(N(C(=O)Oc3ccccc3)S(=O)(=O)c3ccc(Cl)c([N+](=O)[O-])c3)cc12	Cruzain noTriton 7.9µM
CCCOc1ccc(C2C(=O)N(C3CCCCCC3)CC(=O)N2CCC2=CCCCC2)cc1OC (stereo not drawn)	none
CC(C)c1ccc(C(=O)Nc2ccc(N3CCOCC3)cc2)cc1	none
Cc1ccc(N2C(=O)[C@@H]3[C@H](C2=O)C2CCCN2[C@@H]3C(=O)c2ccccc2)cc1 (stereo partly drawn)	Cruzain noTriton inconclusive
O=C(COC(=O)CNC(=O)c1ccccc1)Nc1cccc(Br)c1	Cruzain Triton inconclusive
Cc1cc(O)ccc1Nc1nc2ccccc2nc1Nc1ccc(O)cc1C	Cruzain noTriton 10µM
COc1ccc(S(=O)(=O)c2c(SC)nn(CC(=O)Nc3ccc(C)c(Cl)c3)c2N)cc1	none
CC(/C=N/NC(=O)c1ccc(CN2c3cccc4cccc(c34)S2(=O)=O)cc1)c1ccccc1 (stereo not drawn)	Cruzain noTriton 10µM
O=C(CSc1ncnc2c1oc1ccccc12)Nc1cccc(Cl)c1	none
Cc1ccc(/C=C2\SC(N3CCN(C(c4ccccc4)c4ccccc4)CC3)=NC2=O)o1	Cruzain noTriton 7.9µM
Cc1cccc(OCc2nnc(NC(=O)c3cccs3)s2)c1	Cruzain noTriton 13µM
CCOCCCNC(=S)NCCNc1nc2ccc(C)cc2cc1C#N	none
COc1ccc(CC(=O)Nc2ccc(-c3noc(-c4cccc(OC)c4)n3)cc2)cc1	Cruzain noTriton 7.9µM
O=C(/C(=C(\[O-])c1ccccc1)[n+]1ccc2ccccc2c1)c1ccccc1	Cruzain noTriton inconclusive
CCOC(=O)c1c(C)[nH]c(C(=O)CSc2nnc(Nc3ccccc3F)s2)c1C	Cruzain noTriton 13µM
COc1ccc(OC)c(NCc2cccn2-c2nnc(N3CCCCC3)s2)c1	none
O=C(Nc1ccc(-c2cc(C(F)(F)F)nn2-c2ccccc2)cc1)c1cccc(F)c1	Cruzain noTriton 20µM
CCc1ccc(N2C(=O)CSC23C(=O)N(Cc2ccc(C)cc2)c2ccccc23)cc1 (stereo not drawn)	none
N#Cc1sc2nc(-c3cccs3)cc(-c3ccc(Cl)cc3)c2c1N	Cruzain noTriton 12.6µM
COc1ccc(Nc2oc(-c3ccco3)nc2S(=O)(=O)c2ccc(F)cc2)cc1	Cruzain noTriton 25µM
CCOc1ccc(Nc2nc(-c3cccc(Cl)c3)c3c(n2)-c2ccccc2OC3)cc1	none
O=C(NCCc1ccccc1)c1ccc(CSc2nc3ccncc3n2Cc2ccccc2)cc1	none
CCOc1ccc(NC(=O)C2CCN(C(=O)N3CC(C)Oc4ccc(Cl)cc43)CC2)cc1 (stereo not drawn)	none
Cc1ccccc1NC(=O)c1ccc2c(c1)c(C)c(C)n2Cc1ccccc1	none
CCCCCC(=O)NCC(C)NC(=O)CCCCC (stereo not drawn)	none
CCOC(=O)C1(N(CC)CC)Sc2cc(C)ccc2NC1=O (stereo not drawn)	none
Cc1cccc(NC(=O)c2c(NC(=O)C(F)(F)F)sc3c2CCCCC3)c1	none
COCC(=O)N1CCC[C@@]2(CCN(c3ccncc3)C2)C1	none
Cc1ccc(-c2cc(C(=O)OCC(=O)Nc3ncc(C(F)(F)F)cc3Cl)c3ccccc3n2)cc1	Cruzain noTriton inconclusive
CCOC(=O)c1c(NC(=O)CSc2nnc(-c3c[nH]c4ccccc34)n2CCOC)sc2c1CCCCC2	none
O=C(CSc1nc2ccccc2[nH]1)Nc1ccccc1F	none
O=C(CCNC(=O)c1ccccc1)Oc1ccc([N+](=O)[O-])cc1	Cruzain noTriton 25.1µM
O=C(OCc1nc2scc(-c3ccccc3)c2c(=O)[nH]1)c1cc([N+](=O)[O-])ccc1Cl	Cruzain noTriton inconclusive
CCCCNC(=O)[C@@H]1Cc2ccccc2N1C(=O)[C@H](N)CC	none
COc1ccc(NC(=O)c2ccc3[nH]c(C)cc(=O)c3c2)cc1	none
Cc1ccc2c(CC(=O)Nc3ccc(S(=O)(=O)N4CCCCC4)cc3)coc2c1	Cruzain noTriton 25.1µM
COC(=O)c1ccccc1NC(=O)CSc1nc(O)cc(=O)n1C1CCCC1	Cruzain noTriton inconclusive
Cc1ccc2[nH]c(=O)c(CN(Cc3cccs3)Cc3nnnn3Cc3ccccc3)cc2c1	none
COC(=O)c1ccc(C23CC4(C2)[C@H](CN(C)[C@@H]4c2ccccc2)C3c2ccccc2)cc1 (stereo partly drawn)	none
CCC(=O)N1CCc2cc(Br)cc(S(=O)(=O)CCC(=O)NCCc3cccc(C)c3)c21	none
CC1(c2ccc(Cl)cc2)CC(C)(C)N(C(=O)c2ccccc2)c2ccccc21 (stereo not drawn)	Cruzain noTriton inconclusive
O=C(O)C(C(=O)O)P(=S)(S)c1ccccc1 (stereo not drawn)	none
CC1CCN(c2ccc(NC(=S)NC(=O)c3ccc(-c4cccc([N+](=O)[O-])c4)o3)cc2)CC1	Cruzain noTriton inconclusive
CCC(C)(C)C1CCc2c(sc(NC(=O)c3cccs3)c2C(N)=O)C1 (stereo not drawn)	Cruzain noTriton inconclusive
CCOc1ccc(Nc2oc(-c3ccc(COc4ccc(OC)cc4)o3)nc2C#N)cc1	Cruzain noTriton inconclusive
N#Cc1c(-c2ccccc2)cc(-c2ccccc2)nc1SCC(O)CS(=O)(=O)Cc1ccc(Cl)cc1 (stereo not drawn)	Cruzain noTriton 7.9µM
CCn1cc(S(=O)(=O)CC(=O)Nc2ccc(C)cc2)c2ccccc21	none
CCc1cccc2sc(NC(=O)c3ccc(N4C(=O)CCC4=O)cc3)nc12	Cruzain noTriton 7.9µM
